Assay outcomes from PubChem.
FMDV inh: High Throughput Screening for Foot and Mouth Disease Virus Antivirals; FMDV antiviral cell-based qHTS; Potency, µM (highest dose often 57.9 µM), hits mostly inhibitors; hit rate 1.2% among 410,000; calls by dose curve; tested in HEK293T cells; note: read-out not given here; nearly all actives have a fitted effect of over 45% in size
LASV entry inh: qHTS for Inhibitors of binding or entry into cells for Lassa Virus. AID 540256, 2011. Lassa virus pseudotype entry inhibition, cell reporter. Potency, µM (titrated, usually from 37.9 µM), most hits filed as inhibitors. hit rate 1.2% among 300,000; calls by dose curve; tested in HEK293 cells; note: nearly all actives have a fitted effect of over 50% in size
Vaccinia mCherry: qHTS for Stage-Specific Inhibitors of Vaccinia Orthopoxvirus: mCherry Reporter Primary qHTS | Vaccinia virus mCherry reporter infection, fluorescence | hit rate 0.63% among 310,000 | Potency, µM (titrated, usually from 36.5 µM), most hits filed as inhibitors; calls by dose curve; tested in A549 cells; note: nearly all actives have a fitted effect of over 35% in size
MARV entry inh: qHTS for inhibitors of binding or entry into cells for Marburg Virus | Marburg virus pseudotyped entry inhibition, cell reporter | Potency, µM (top dose mostly 37.8 µM), most hits filed as inhibitors | AID 540276, 2011 | hit rate 1.8% among 300,000; calls by dose curve; tested in HEK293 cells
HCV inh: qHTS Assay for Inhibitors of Hepatitis C Virus (HCV); Huh7.5.1 HCVcc-Cre infection, luciferase reporter, 44 h; hit rate 3.4% among 340,000; Potency, µM (highest dose often 41.8 µM), hits mostly inhibitors; AID 651820, 2012; active = well fitted inhibition curve with a large enough effect; inconclusive = small, poorly fitted or top-dose-only effect, or another doubt; inactive = no such curve, though single readings can be large or run the other way
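After 44 h co-culture of compound, cells and HCVcc-Cre (~0.5 moi), substrate is added for 15 min at room temperature and luciferase measured over 15 sec. Cells were seeded at 1,000/well and pre-cultured 4 h.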
VACV Venus inh: qHTS for Stage-Specific Inhibitors of Vaccinia Orthopoxvirus: Venus Reporter Primary qHTS; Vaccinia virus Venus reporter expression, fluorescence; Potency, µM (doses to about 36.5 µM), actives largely listed as inhibitors; hit rate 0.46% among 330,000; calls by dose curve; tested in A549 cells; note: nearly all actives have a fitted effect of over 30% in size
A number is an active result; – = inactive; ? = inconclusive; · = no result given. Rows were chosen to be rich in hits. Some 5.3% of all compounds tested hit in one or more screens of this group.

SMILES | FMDV inh | LASV entry inh | Vaccinia mCherry | MARV entry inh | HCV inh | VACV Venus inh
COc1c([N+](=O)[O-])ccc(N)c1N | · | · | – | · | · | –
CCOc1ccc(N2C(=O)/C(=C/c3ccc(C)o3)C(=O)NC2=S)cc1 | 40µM | · | · | · | – | ·
CC(=O)N1c2ccccc2CC1C(=O)N1CCN(c2ccccc2)CC1 (stereo not given) | – | – | – | · | · | –
O=C(NCC1Cc2cccc(-c3cnccn3)c2O1)C1COc2ccccc2O1 (stereo not given) | – | · | – | · | · | –
COc1cc(=O)n2c(c1C(=O)NC(C)c1ccco1)CCN(C(=O)c1ccc3c(c1)OCCO3)CC2 (stereo not given) | – | · | – | · | · | –
Cc1ccc(CN2C[C@H](Sc3ccccn3)C[C@H]2C(=O)Nc2ccc3sc(C)nc3c2)s1 | – | · | – | · | · | ?
Cc1ccc(NC(=O)C2CCN(S(=O)(=O)c3ccc4c(c3)NC(=O)C(C)S4)CC2)c(Cl)c1 (stereo not given) | 18µM | · | · | · | 11µM | ·
O=C(COc1ccccc1C(=O)c1cnn(-c2ccccc2)c1)Nc1ccc2ccccc2c1 | – | – | – | ? | 13µM | –
O=Cc1ccc(-c2cccs2)s1 | – | 10µM | – | ? | – | ?
Cc1ccc2nc(-c3ccccn3)c(Nc3ccccc3C)n2c1 | ? | ? | 6.3µM | – | 5µM | ?
COC(=O)C1C(C(=O)OC)C1(c1ccccc1)c1ccccc1 (stereo not given) | – | – | – | – | – | –
N#C/C(=C\c1cccc(NC(=O)c2ccccc2Cl)c1)C(=O)NCCc1ccccc1 | 28µM | ? | – | 11µM | ? | –
Cc1nn(C)c(C)c1NC(=O)COc1ccc(Cl)cc1 | ? | · | · | · | 11.2µM | ·
Cc1cc(O)c2c(c1)OC(C)(C)C1=C2CC(C)CC1 (stereo not given) | – | · | · | · | 13µM | ·
CCc1nc(C)cn1S(=O)(=O)c1cc(C)c(OC)cc1C | – | · | – | · | – | –
CC1Sc2ccc(S(=O)(=O)N3CCC(C(=O)NCCc4ccccc4)CC3)cc2NC1=O (stereo not given) | – | ? | – | ? | ? | –
COc1ccc(-n2cc(C(=O)c3ccccc3O)cn2)cc1 | – | 4µM | – | ? | – | –
COc1ccc(C(=O)N/C(=C/c2cccnc2)C(=O)N2CCN(C)CC2)cc1OC | – | · | · | · | – | ·
CC1Sc2ccc(S(=O)(=O)N3CCC(C(=O)NCC(C)c4ccccc4)CC3)cc2NC1=O (stereo not given) | ? | ? | – | – | 11µM | –
COCCCNC(=O)/C(C#N)=C/c1cccc(NC(=O)c2ccccc2Cl)c1 | – | ? | – | ? | – | –
NC1=NC[C@H](c2ccccc2)N1CCc1cc(C(F)(F)F)cc(C(F)(F)F)c1 | ? | · | 10µM | · | ? | 10µM
O=C(COc1ccccc1F)Nc1c2c(nn1-c1ccccc1)CS(=O)(=O)C2 | – | – | – | – | · | –
CC(=O)N1Cc2ccccc2C(C)CC12CCCC2 (stereo not given) | 25µM | – | – | – | ? | –
C#CCN1C(=O)[C@]2(O[C@H](COc3ccccc3)CC3=CCCC32)c2c(Br)cccc21 (stereo not given in full) | · | · | · | – | · | ·
CCOC(=O)C1(Cc2ccc(Cl)cc2)CCN(CCCn2cccn2)CC1 | ? | ? | – | ? | 3.2µM | –
SMILES | FMDV inh | LASV entry inh | Vaccinia mCherry | MARV entry inh | HCV inh | VACV Venus inh
O=c1oc2ccc3ccccc3c2cc1-c1nnc(Nc2cccc(F)c2)s1 | – | – | – | · | · | –
O=C(C[N+]1(CCc2ccccc2)CCOCC1)c1ccccc1 | · | · | – | · | · | –
CCCn1c2ccccc2c2nnc(SC(CC)C(=O)Nc3cc(C)on3)nc21 (stereo not given) | – | ? | · | 13µM | ? | ?
CCc1nc2ccc(C(=O)NCCc3ccccn3)cn2c1N(CCC(C)C)CCN(C)C | – | · | – | · | · | –
CC(C)c1ccc(NC(=O)COc2ccc(F)cc2C(=O)c2cnn(-c3ccccc3)c2)cc1 | – | ? | – | ? | ? | –
Cc1ccc(Cc2nc3ccccc3nc2SCC(=O)N2CCc3ccccc32)cc1 | – | – | – | · | · | –
CC(O)[C@H]1CN=C(N)N1CCc1cc(C(F)(F)F)cc(C(F)(F)F)c1 (stereo not given in full) | – | · | – | · | – | –
COc1ccc(S(=O)(=O)N2CCCCC2)cc1NC(=O)C1COc2ccccc2O1 (stereo not given) | ? | ? | – | 11µM | ? | –
COc1cc(F)ccc1-c1csc(C(O)c2ccc(F)c(F)c2)n1 (stereo not given) | – | · | – | · | · | –
COc1ccccc1/C=C/c1ccnc2ccccc12 | · | · | – | · | · | –
Cc1ccc2nc(-c3ccccn3)c(N)n2c1 | 14µM | · | – | · | · | –
C/C(=N/Nc1ccnc2cc(Cl)ccc12)c1ccc(N)cc1 | – | · | 8.9µM | · | ? | ?
COc1ccc(CCNC(=O)/C(C#N)=C/c2cccc(OCc3ccccc3)c2)cc1OC | 28µM | – | – | ? | ? | –
Cc1ccc(S(=O)(=O)N2CCCCC2)cc1NC(=O)Cn1ncc(Cl)c(Cl)c1=O | 20µM | · | · | · | 0.708µM | ·
CCCNC(=O)OC[C@H]1O[C@H](CCO/N=C2\C[C@@H](O)[C@@H](O)[C@@H]3[C@@H]4C(=O)N(CC)C(=O)[C@@H]4CC[C@@H]23)C=C[C@@H]1Oc1ccc(OC)cc1 | · | · | · | – | · | ·
COc1cccc(CC2(CO)CCCN(Cc3cn(C)c4ccccc34)C2)c1 (stereo not given) | – | · | · | · | ? | ·
COc1cc2c(cc1Nc1nc(Nc3ccsc3C(N)=O)c3cc[nH]c3n1)N(C(=O)CN(C)C)CCC2 | · | 0.0705µM | · | · | · | ·
CC[C@@H](C(=O)[C@@H](C)[C@@H](O)[C@H](C)CCc1ccc(C)c(O)c1C(=O)O)[C@H]1O[C@](CC)([C@H]2CC[C@](O)(CC)[C@H](C)O2)C[C@@H]1C | 28.2µM | · | ? | · | 1.78µM | 10µM
COc1ccc(/C=C/c2nc3ccccc3n2C)cc1 | 1.8µM | 0.11µM | ? | ? | ? | ?
O=C(Nc1nccs1)[C@@H]1CC=C[C@@H]2CCN(C3CCCCC3)C(=O)[C@@H]21 | · | · | – | · | · | –
COc1ccc2[nH]c3c(c2c1)CCN=C3C | – | · | – | · | 2.8µM | –
COc1cc(OC)cc(-c2cc3nc(C)c(CCC(=O)NCc4ccc(Cl)cc4)c(C)n3n2)c1 | 12.6µM | ? | – | 4.47µM | · | –
CCC(Sc1nnc2c3ccccc3n(CC)c2n1)C(=O)Nc1nnc(C(C)C)s1 (stereo not given) | – | – | – | – | · | –
Cc1nn(C)c(C)c1NC(=O)CCl | – | 11.2µM | ? | – | – | ?
O=C(N/N=C/C=C/c1ccccc1)c1cc2c(ccc3ccccc32)o1 | ? | 7.9µM | · | 4.5µM | – | –
SMILES | FMDV inh | LASV entry inh | Vaccinia mCherry | MARV entry inh | HCV inh | VACV Venus inh
CNc1c2cccc(C)c2nc2c(C(=O)NCCN(C)C)cccc12 | ? | ? | 2.24µM | ? | 1.41µM | 2.24µM
COc1ccc(/C=N/NC(=O)c2cc3c(ccc4ccccc43)o2)c(OC)c1 | – | · | · | · | ? | ·
CNc1ccc2ncc(-c3cccc(C(=O)N(C)C)c3)n2n1 | – | · | – | · | · | –
COc1ccc(-n2c(CCNC(=O)c3ccc(-c4cccc(F)c4)cc3)nnc2SC)cc1 | – | · | – | · | · | –
CSc1ccn(CC2CCC(Cl)CC2)c(=O)n1 (stereo not given) | · | · | · | – | · | ·
COc1ccc(Cc2nc3ccccc3n2Cc2ccccc2F)cc1 | – | – | – | ? | · | –
